# TDP1 inh – qHTS Assay for Inhibitors of Tyrosyl-DNA Phosphodiesterase (TDP1); Tyrosyl-DNA phosphodiesterase 1 (Homo sapiens), Q9NUW8; 0.28% of 350,000 active; recombinant TDP1, AlphaScreen DNA substrate cleavage; Potency, µM (top dose mostly 130 µM), without a hit: at the top dose activity change, negative = inhibition, hits mostly inhibitors; note: potency is the fitted concentration of half-maximal effect; nearly all actives have a fitted effect of over 40% in size
# Target sequence (Q9NUW8 whole entry, looked up): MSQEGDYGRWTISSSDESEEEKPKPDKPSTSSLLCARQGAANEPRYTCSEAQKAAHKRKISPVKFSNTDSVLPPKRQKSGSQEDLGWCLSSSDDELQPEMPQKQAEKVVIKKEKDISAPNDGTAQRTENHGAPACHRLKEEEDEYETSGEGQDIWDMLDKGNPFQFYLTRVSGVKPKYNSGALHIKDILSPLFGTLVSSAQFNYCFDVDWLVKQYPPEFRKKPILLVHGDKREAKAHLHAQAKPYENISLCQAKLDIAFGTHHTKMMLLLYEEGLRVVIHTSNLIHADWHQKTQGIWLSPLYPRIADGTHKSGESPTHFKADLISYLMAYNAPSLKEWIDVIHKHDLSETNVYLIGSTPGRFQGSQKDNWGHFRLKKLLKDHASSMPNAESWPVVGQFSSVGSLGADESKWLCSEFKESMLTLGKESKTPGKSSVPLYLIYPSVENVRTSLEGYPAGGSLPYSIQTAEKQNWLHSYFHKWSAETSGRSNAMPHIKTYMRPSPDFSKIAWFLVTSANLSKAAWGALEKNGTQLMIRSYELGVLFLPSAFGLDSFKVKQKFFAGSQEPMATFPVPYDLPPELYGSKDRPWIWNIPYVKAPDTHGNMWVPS
#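 Enzyme-compound mixtures sat 15 min at room temperature, followed by a 5 min reaction with 15 nM final substrate and 10 min with AlphaScreen beads. Recombinant human Tdp1 was used at 1 nM final.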
# DT40 TDP1 CPT – qHTS for Inhibitors of human tyrosyl-DNA phosphodiesterase 1 (TDP1): qHTS in cells in presence of CPT. 12% of 420,000 active. chicken DT40 Tdp1-/-;hTDP1 cells + 20 nM CPT, ATP luminescence, 48 h. Potency, µM (series often up to 46.2 µM), for inactives: at the top dose activity change, negative = growth inhibition, usual class: inhibitors; note: potency is the fitted concentration of half-maximal effect; nearly all actives have a fitted effect of over 55% in size
#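 Chicken DT40 Tdp1-/- cells stably complemented with human TDP1 were seeded at 400 cells/well in medium containing 20 nM camptothecin, exposed to pin-transferred compounds, and grown at 37 °C for at least 48 hr. Viability was read as ATP luminescence.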
# TDP1 cell noCPT – qHTS for Inhibitors of human tyrosyl-DNA phosphodiesterase 1 (TDP1): qHTS in cells in absence of CPT; DT40 Tdp1-/- hTDP1 cells, no CPT, ATP luminescence, 48 h; Potency, µM (doses to about 46.2 µM), for inactives: at the top dose activity change, negative = growth inhibition, usual class: inhibitors; 15% of 420,000 active; note: potency is the fitted concentration of half-maximal effect; nearly all actives have a fitted effect of over 55% in size
#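 Compound effects on proliferation are scored in DT40 Tdp1-/-;hTDP1 cells in the absence of CPT. ATP levels (CellTiter-Glo luminescence) are recorded after a ≥48 hr, 37 °C incubation.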
# ELG1 DNA repair – qHTS screen for small molecules that inhibit ELG1-dependent DNA repair in human embryonic kidney (HEK293T) cells expressing luciferase-tagged ELG1; HEK293T ELG1-luciferase reporter, luminescence, 16 h; DNA damage induced by 5-fluorouridine; Potency, µM (highest dose often 46.1 µM), for the others: at the top dose activity change, negative = inhibition, hits mostly inhibitors; 2.3% of 330,000 active; AID 504467, 2011; note: potency is the fitted concentration of half-maximal effect; nearly all actives have a fitted effect of over 55% in size
#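 In this reporter screen, reduction of luminescence relative to DMSO vehicle indicated activity. Compounds and 5-fluorouridine were added together to 2,000 cells per well, incubated for 16 hr at 37 °C, then developed with ONE-Glo.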
# Giardia kill – Small Molecules that selectively kill Giardia lamblia: qHTS | Giardia lamblia trophozoite viability | activity change, % at 7.66 µM, hits read low | 0.15% of 340,000 active | AID 540267, 2011; in the data active = activity change below about -80%; inconclusive = between about -30% and that limit;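 note: parasites exposed to compound for two days anaerobically before the ATP read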
#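 Killing of trophozoites was scored by loss of ATP luminescence after a 48 hrs anaerobic exposure to compounds at 37 deg C, using 100 cells per well.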
# IL-1B inflam inh – qHTS for Inhibitors of Inflammasome Signaling: IL-1-beta AlphaLISA Primary Screen. THP-1 LPS/ATP IL-1B secretion, AlphaLISA, 16 h; active compounds read low. activity change, % at 57.5 µM. 4.7% of 360,000 active; in the data active = activity change below about -50%; inconclusive = mostly about -30% to -49%
#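 Secreted IL-1B measured by AlphaLISA bead assay after 16 h compound exposure of THP-1 cells; compounds (final up to 57.5 uM) added 1 h before LPS (250 ng/mL) and ATP (1.25 mM) stimulation; lower signal means less secretion.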
# * hit, by the source's call; ? = inconclusive; · = no result shown; [ ] = remark or other dose. A selection: hits, their analogues and other compounds. The true share with any hit is near 19%. Unless noted, calls come from the whole dose curve; as a rule, active = well fitted curve in the direction sought with a large enough effect; inconclusive = small, poorly fitted or top-dose-only effect, or another doubt; inactive = no such curve, though single readings can be large; an effect the other way counts as inactive or inconclusive. % is set by controls: 0 for no effect and ±100 for the full control effect.
SMILES,TDP1 inh,DT40 TDP1 CPT,TDP1 cell noCPT,ELG1 DNA repair,Giardia kill,IL-1B inflam inh
COCCNC(=O)C1CCCN(Cc2ccc(C)cc2)CC1 (centres undefined),·,2%,-1%,·,·,-6
CCOC(=O)/C=c1/s/c(=C\c2c(OC)ccc3ccccc23)c(=O)n1CC(=O)NCC1CCCO1 (centres undefined),·,23µM*,26µM*,·,-6,6
COc1ccc2[nH]c(=O)c(C(c3nnnn3CC3CCCO3)N3CCCCC3)cc2c1 (centres undefined),3%,5%,-3%,12%,3,0
CC[C@@](N)(C(=O)O)c1ccc(C(=O)O)cc1,6%,-3%,-1%,·,·,·
Clc1cccc(Cc2c(-c3ccccc3)nc3ccc(Br)cn23)c1,·,?,?,·,·,0
CCn1c(N2CCN(C(=O)C34CC5CC(CC(C5)C3)C4)CC2)nc2ccccc21,-3%,29µM*,26µM*,?,-18,?
COc1ccc(OC)c(NC(=O)Nc2c(C)n(C)n(-c3ccccc3)c2=O)c1,2%,-11%,-10%,·,·,·
COc1ccccc1NC(=O)c1nnn(Cc2ccccc2)c1NC(=O)C(F)(F)F,0%,?,29µM*,11%,2,13
N#Cc1ccc(NC(=O)COC(=O)C2Cc3ccccc3CN2C(=O)c2ccccc2)cc1 (centres undefined),3%,9.2µM*,16µM*,10µM*,11,-8
O=[N+]([O-])c1ccc2c(c1)OCCOCCOCCOCCOCCOCCO2,5%,-8%,-4%,-8%,6,-12
CCNc1nc(NCC)n2c(SCC(=O)Nc3ccc(NC(C)=O)cc3)nnc2n1,-15%[0.505 µM],-14%,5%,3%,5,19
Cc1ccc(CNC(=O)c2[nH]c(C(F)(F)F)nc2-c2ccccc2)cc1,·,?,21µM*,·,·,20
CCCCNS(=O)(=O)c1ccc2nc(SCC(=O)c3ccc(C#N)cc3)[nH]c2c1,8%,-22%,-27%,-2%,13,6
Cc1nc2ccccc2n2c(-c3ccccc3)c3c(=O)n(C)c(=O)n(C)c3c12,-2%,?,15µM*,-19%,8,1
COc1ccc(C/C(N)=N/n2cnnc2)cc1,2%,-3%,-12%,7%,7,12
Cc1cccc(/C(N)=N/OC(=O)N2CCOCC2)c1,2%,16µM*,18µM*,-3%,6,-18
CC1Cc2cc(S(=O)(=O)N3CCC(C(=O)Nc4ccccn4)CC3)ccc2N1C(=O)C1CCC1 (centres undefined),3%,18µM*,21µM*,?,4,?
COC(=O)Cc1ccc(NC(=S)NCc2ccc(S(N)(=O)=O)cc2)cc1,·,21µM*,-17%,15%,-2,45
CC(C)=CCOc1ccc([C@@H]2COc3c(ccc4c3C=CC(C)(C)O4)C2)c(O)c1,·,16µM*,21µM*,·,-19,-20
Cc1ccc(Sc2ncnc(N)c2[N+](=O)[O-])cc1,-5%,-26%,?,?,-6,-27
COC(=O)[C@@]1(C)CCC[C@@]2(C)c3ccc(O)c(C(C)C)c3CCC21 (some centres undefined),12%,16µM*,10µM*,·,·,·
COc1ccc(-c2cc(C(=O)Oc3cccc(C)c3C)c3ccccc3n2)cc1,-14%[12.3 µM],?,?,·,·,·
CCNC(=S)NNC(=O)c1cc(-c2cccnc2)nc2ccccc12,5%,3%,-26%,?,2,-2
CN(C)S(=O)(=O)c1ccc(Cl)c(NC(=O)CN2CCN(Cc3ccc4c(c3)OCO4)CC2)c1,7%,?,21µM*,21µM*,6,15
COc1ccc(-n2nc([N+](=O)[O-])c(=NCCc3ccc(OC)c(OC)c3)n2O)cc1,6%,15µM*,21µM*,?,-94*,?
SMILES,TDP1 inh,DT40 TDP1 CPT,TDP1 cell noCPT,ELG1 DNA repair,Giardia kill,IL-1B inflam inh
NC(=O)CC(NC(=O)Cc1ccc(Br)cc1)c1ccc(N2CCN(c3ccccn3)CC2)c([N+](=O)[O-])c1 (centres undefined),·,?,-16%,?,8,29
Cc1ccc(NC(=O)CN2C(=O)NC(C)(C)C2=O)cc1S(=O)(=O)N1CCCCCC1,-10%,-9%,-13%,-6%,29,1
COc1ccc(C2NC(=S)N3C(c4ccc(OC)cc4)NC(=S)N23)cc1 (centres undefined),9%,?,16µM*,?,26,0
COc1cc(O)c(C(=O)c2ccccc2)cc1O,4%,4.1µM*,4.6µM*,·,·,·
COC(=O)c1ccc(Cl)c(NC(=O)c2cccc([N+](=O)[O-])c2C)c1,1%,-9%,-18%,2%,-6,-2
Cc1ccc(OCC(=O)Nc2ccccc2C(=O)OCc2cc(=O)n3ccsc3n2)cc1C,4%,-14%,-14%,·,·,·
CCN(CC)C(=O)N1CCc2ccccc21,-5%,-17%,-2%,11%,1,15
Cc1cc(C)c(OCC(=O)Nc2nc(-c3ccccn3)cs2)c(C)c1,5%,3.7µM*,4.1µM*,?,13,31
Nc1c(Cl)cc(-c2csc(NC(CO)c3nc4ccccc4n3CCOCCO)n2)cc1Cl (centres undefined),·,?,?,·,-10,?
Cc1ccc(NC(=O)CN2C(=O)NC(C)(c3ccc(Cl)cc3)C2=O)cc1S(=O)(=O)N1CCOCC1 (centres undefined),6%,21µM*,18µM*,?,6,-5
COc1ccc(CN2CCC(C(=O)Nc3ccc(Oc4cccnc4)cc3)CC2)c(C)c1C,4%,?,2.9µM*,-16%,-19,16

# Compound activity as filed in PubChem.
